Data from PubChem BioAssay (NCATS).
Results filed as inconclusive are left out. Active and inactive are the calls of the source. Calls follow the shape of the dose curve; as a rule, active = well fitted inhibition curve with a large enough effect; inconclusive = small, poorly fitted or top-dose-only effect; inactive = flat fitted curve, though single readings scatter.

How the values were obtained:
Assay in all cases: qHTS profiling for inhibitors of Plasmodium falciparum proliferation (AID 504749); also: nearly all actives have a fitted effect of over 60% in size
Details in all cases: P. falciparum in erythrocytes, SYBR Green DNA, 72 h; series mostly up to 28.7 µM
[1] = test system: CP191
Outline: (§1)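 Three-day growth assay of blood-stage parasites in erythrocytes (0.3% parasitemia, 2.5% hematocrit) at 37 C, 5% CO2, quantified by SYBR Green DNA staining after overnight detergent lysis.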

[2] = test system: CP192
Outline: as §1

[3] = test system: CP194
Outline: as §1

[4] = test system: CP201
Outline: as §1

[5] = test system: CP203
Outline: as §1

[6] = test system: CP211
Outline: as §1

[7] = test system: CP215
Outline: as §1

[8] = test system: CP217
Outline: as §1

[9] = test system: CP237
Outline: as §1

[10] = test system: CP238
Outline: as §1

[11] = test system: CP247
Outline: as §1

[12] = test system: CP250
Outline: as §1

[13] = test system: CP252
Outline: as §1

[14] = test system: CP256
Outline: as §1

[15] = test system: CP260
Outline: as §1

[16] = test system: CP262
Outline: as §1

[17] = test system: CP265
Outline: as §1

[18] = test system: CP266
Outline: as §1

[19] = test system: CP268
Outline: as §1

[20] = test system: CP269
Outline: as §1

Measured: Potency

CCOC(=O)[C@H](CCc1ccccc1)N[C@@H](C)C(=O)N1[C@H](C(=O)O)C[C@H]2CCCC[C@@H]21
inactive: all assays above

c1ccc(-c2nc[nH]c2-c2ccccc2)cc1
inactive: all assays above

CCOc1ccccc1C(N)=O
inactive: all assays above

CCN(CC)CCNC(=O)c1cc(Br)c(N)cc1OC
inactive: all assays above

Nc1nc(N)c(-c2ccccc2)s1
inactive: all assays above

COc1ccc(/C=N/NC(=O)c2ccncc2)cc1OC
inactive: all assays above

CCCCCCCCCCCCCC(=O)OC(C)C
inactive: all assays above

O=C(NCCc1c[nH]c2ccccc12)c1cccnc1
inactive: all assays above

CC(C)CCCC(C)N (stereo not given)
inactive: all assays above

NC(=O)c1ccccc1O
inactive: all assays above

CCOc1cc(OCC)c(C(=O)CCC(=O)O)cc1OCC
inactive: all assays above

CC(=O)OC[C@H]1O[C@@H](n2ncc(=O)[nH]c2=O)[C@H](OC(C)=O)[C@@H]1OC(C)=O
inactive: all assays above

CCCCN=C(N)N=C(N)N
inactive: all assays above

CC(C)Cn1cnc2c1c(=O)n(C)c(=O)n2C
inactive: all assays above

CCC(CC)(CC(=O)Nc1cccc(/C=C/c2nc(C3CCC3)cs2)c1)C(=O)O
inactive: all assays above

CC(=O)N[C@@H](CCC(=O)O)C(=O)O
inactive: all assays above

CC1=C(C(=O)O)N2C(=O)[C@@H](NC(=O)[C@H](N)c3ccccc3)[C@H]2SC1
inactive: all assays above

CCCCCCCC/C=C\CCCCCCCCN
inactive: all assays above

NS(=O)(=O)Cc1noc2ccccc12
inactive: all assays above

C=C[C@@]1(C)CC(=O)[C@]2(O)[C@@]3(C)[C@@H](O)CCC(C)(C)[C@@H]3[C@H](O)[C@H](OC(C)=O)[C@@]2(C)O1
inactive: all assays above

Oc1ccccc1C=NCc1ccccc1
inactive: all assays above

CC(=O)Oc1ccc(C)cc1
inactive: all assays above

Cc1c(-c2ccccc2)oc2c(C(=O)OCCN3CCCCC3)cccc2c1=O
inactive: all assays above

Cl/C(=C\n1cncn1)c1ccc(Cl)cc1Cl
inactive: all assays above

Cc1cc(C)cc(OCC2CNC(=O)O2)c1 (stereo not given)
inactive: all assays above

CCNC(=O)NCc1cccc(Cl)c1
inactive: all assays above

CC(=O)Nc1ccc(OCC(O)CNC(C)C)cc1 (stereo not given)
inactive: all assays above
